Eleven molecules from PubChem BioAssay AID1347088 (National Center for Advancing Translational Sciences (NCATS), 2019) can be followed below.

Results filed as inconclusive are left out. A call without a number means that no potency is given here. Calls of active or inactive are those of the source. Calls follow the shape of the full dose curve.

This experiment is described as follows: qHTS for Inhibitors of the Functional Ribonucleoprotein Complex (vRNP) of Lymphocytic Choriomeningitis Arenaviruses (LCMV): Viability assay - Alamar blue signal for LCMV Confirmatory Screen. The settings on record: LCMV vRNP confirmatory screen cells; series mostly up to 53.9 µM.
As to `O=C(Nc1ccc([N+](=O)[O-])cc1Cl)c1cc(Cl)ccc1O`, the Potency was 3.43 µM (active). As for `CC(=O)[C@H]1CC[C@H]2[C@@H]3CCC4=CC(=O)CC[C@]4(C)[C@H]3CC[C@]12C`, the Potency result was “inactive”. For `Cc1cnc(NC(=O)C2=C(O)c3ccccc3S(=O)(=O)N2C)s1`, the Potency result is “inactive”.

As for `CC1OC(=O)[C@@H](C(C)C)NC(=O)C(C(C)C)OC(=O)[C@H](C(C)C)NC(=O)C(C)OC(=O)[C@@H](C(C)C)NC(=O)C(C(C)C)OC(=O)[C@H](C(C)C)NC(=O)C(C)OC(=O)[C@@H](C(C)C)NC(=O)C(C(C)C)OC(=O)[C@H](C(C)C)NC1=O` (stereo partly specified), the Potency was 0.611 µM (active). For the molecule `CCCCCC[C@H]1C(=O)O[C@H](C)[C@H](NC(=O)c2cccc(NC=O)c2O)C(=O)O[C@@H](C)[C@@H]1OC(=O)CC(C)C`, the Potency result was “inactive”. In the case of `O=c1ccc2ccc(O)c(O)c2o1` it was “inactive”; in that of `Fc1ccc(CNc2ncnc3ccc(F)cc23)cc1`, “inactive”. `Oc1cc(Cl)ccc1Oc1ccc(Cl)cc1Cl`: the Potency was 44.4 µM (active).

In the case of `CC[C@@H](C(=O)O)[C@@H]1O[C@@H]([C@@H](C)[C@H](O)[C@H](C)C(=O)[C@H](CC)[C@H]2O[C@]3(C=C[C@@H](O)[C@]4(CC[C@@](C)([C@H]5CC[C@](O)(CC)[C@H](C)O5)O4)O3)[C@H](C)C[C@@H]2C)[C@@H](C)C[C@@H]1C`, the Potency was 4.44 µM (active). Take `CN(C)c1ccc(O)c2c1C[C@H]1C[C@H]3[C@H](N(C)C)C(=O)C(C(N)=O)=C(O)[C@@]3(O)C(=O)C1=C2O`: the Potency result is “inactive”. `CC(O)C(O)[C@H]1CNc2nc(N)[nH]c(=O)c2N1` (stereo partly specified): the Potency result was “inactive”.
